Rows were chosen to be rich in hits. Some 4.5% of all compounds tested hit in one or more screens of this group.
tim23-1 inh: growth inhibitors of tim23-1 mutant yeast, primary screen, luminescence, uHTS | S. cerevisiae tim23-1 growth, BacTiter-Glo luminescence, 24 h | inhibition, % at 20 µM | 1.3% of 330,000 active | AID 463212, 2010;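 active = growth inhibition of the mutant yeast at or above 50%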;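 also: temperature-sensitive mutant grown at 25 °C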
NLRP3 yeast inh: NALP3 inflammasome inhibitors in reconstituted yeast, primary screen, luminescence, uHTS. Yeast reconstituted NLRP3/ASC/caspase-1, beta-gal luminescence, 24 h. inhibition, % at 10 µM. 0.39% of 330,000 active. AID 2825, 2010;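 active = inhibition of 50% or more; inactive = inhibition below 50%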
tim10-1 inh: growth inhibitors of tim10-1 mutant yeast, primary screen, luminescence, uHTS; S. cerevisiae tim10-1 ts strain growth, BacTiter-Glo, 24 h; inhibition, % at 20 µM; 2.2% of 330,000 active;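 active = inhibition of at least 40%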;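 also: mutant grown at 25 °C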
TIM10 inh: growth inhibitors of isogenic TIM10 control yeast, primary screen, counter-screen for tim10-1 yeast inhibitor project, luminescence, uHTS. S. cerevisiae TIM10 strain growth, BacTiter-Glo luminescence, 24 h. inhibition, % at 10 µM. 1.4% of 330,000 active. AID 463195, 2010;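 active = inhibition of 40% or more at the single tested concentration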;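 also: wild-type TIM10 isogenic control strain grown at permissive 25 °C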
SKKanGAS inh: S. pyogenes SKKanGAS growth inhibitors in kanamycin, primary screen, streptokinase expression inhibitor project, SKKanGAS strain, BacTiter-Glo luminescence. 6 h. inhibition, % at 7.5 µM. 1.3% of 300,000 active. AID 1662, 2009;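 active = mean replicate score, as percent of positive control median, at least 50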;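 also: strain carries kanamycin resistance gene driven by streptokinase promoter and grows in 40 µg/ml kanamycin; loss of luminescence reflects streptokinase promoter inhibition or plain growth inhibition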
PfHsp90 yeast 2: growth inhibition of PfHsp90-expressing yeast, primary screen, antimalarial PfHsp90 inhibitor project, S. cerevisiae, BacTiter-Glo luminescence, single point, set 2 | BacTiter-Glo ATP, 48 h; yeast lacking PDR1 and PDR3 efflux regulators | inhibition, % at 9.4 µM | 0.32% of 310,000 active;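 active = every replicate shows inhibition above about 80%, whatever the replicate mean, limit read from the data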
tim10-1 conf: growth inhibitors of tim10-1 mutant yeast, confirmation, single concentration, luminescence, S. cerevisiae. shares compounds with tim10-1 inh. S. cerevisiae tim10-1 ts strain growth, BacTiter-Glo, 24 h. inhibition, % at 20 µM. 56% of 7,400 active. AID 463213, 2010;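 active = inhibition of yeast growth at or above a set limit in either of two repeat tests at 20 µM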;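 also: tim10-1 mutant grown at permissive 25 °C to find synthetic lethal compounds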
Numbers stand for hits.

How did CC1(C)Cc2ccccc2/C(=C/C(=O)N2CCCCCC2)N1 do in these assays?
tim23-1 inh: inactive; NLRP3 yeast inh: inactive; tim10-1 inh: 42; TIM10 inh: inactive; SKKanGAS inh: inactive; PfHsp90 yeast 2: inactive; tim10-1 conf: 40

What do the screens show for `Cc1c(C=O)c2cc(OCc3ccccc3)ccc2n1C`?
tim23-1 inh: inactive; NLRP3 yeast inh: inactive; tim10-1 inh: inactive; TIM10 inh: inactive; SKKanGAS inh: inactive; PfHsp90 yeast 2: inactive

How did CC(NC(=O)Cc1cccs1)C(c1cccs1)N1CCN(c2ccccc2F)CC1 (centres undefined) do in these assays?
tim23-1 inh: inactive; NLRP3 yeast inh: inactive; tim10-1 inh: 46; TIM10 inh: inactive; SKKanGAS inh: inactive; PfHsp90 yeast 2: inactive; tim10-1 conf: 37

What do the screens show for `CCCCN(C(=O)C1CCCO1)c1c(N)n(CC(C)C)c(=O)[nH]c1=O` (centres undefined)?
tim23-1 inh: inactive; NLRP3 yeast inh: inactive; tim10-1 inh: inactive; TIM10 inh: inactive; SKKanGAS inh: inactive; PfHsp90 yeast 2: inactive

Results for O=C(NC1CCCCC1)N1CCN(c2nc(-c3ccccc3)cs2)CC1 ?
tim23-1 inh: inactive; NLRP3 yeast inh: inactive; tim10-1 inh: 45; TIM10 inh: inactive; SKKanGAS inh: inactive; PfHsp90 yeast 2: inactive; tim10-1 conf: inactive

How did CCN(CC)S(=O)(=O)c1ccc(NC(=O)Cc2cccs2)cc1 do in these assays?
tim23-1 inh: inactive; NLRP3 yeast inh: inactive; tim10-1 inh: 45; TIM10 inh: inactive; SKKanGAS inh: inactive; PfHsp90 yeast 2: inactive; tim10-1 conf: inactive

What do the screens show for `CCc1cccc(C)c1NC(=O)c1cc(-c2ccncc2)nc2ccccc12`?
tim23-1 inh: inactive; NLRP3 yeast inh: inactive; tim10-1 inh: 42; TIM10 inh: inactive; PfHsp90 yeast 2: inactive; tim10-1 conf: inactive

How did N#Cc1ccccc1COC(=O)c1cccc(S(=O)(=O)N2CCCC2)c1 do in these assays?
tim23-1 inh: inactive; NLRP3 yeast inh: inactive; tim10-1 inh: inactive; TIM10 inh: inactive; PfHsp90 yeast 2: inactive

What do the screens show for `CC1(C)c2[nH]c3ccccc3c2C[C@@H]2C(=O)N(Cc3ccc(F)cc3)C(=O)N21`?
tim23-1 inh: inactive; NLRP3 yeast inh: inactive; tim10-1 inh: 45; TIM10 inh: inactive; SKKanGAS inh: inactive; tim10-1 conf: inactive

Results for O=C(Nc1ccc2c(c1)OCO2)C1CC(c2cccc(Br)c2)=NO1 (centres undefined) ?
tim23-1 inh: inactive; NLRP3 yeast inh: inactive; tim10-1 inh: inactive; TIM10 inh: inactive; SKKanGAS inh: inactive; PfHsp90 yeast 2: inactive

Results for N/C(=N\OC(=O)c1cccc2ccccc12)c1ccncc1 ?
tim23-1 inh: inactive; NLRP3 yeast inh: inactive; tim10-1 inh: 49; TIM10 inh: inactive; SKKanGAS inh: inactive; PfHsp90 yeast 2: inactive; tim10-1 conf: 40

What do the screens show for `O=C1/C(=N\S(=O)(=O)c2cccs2)C([n+]2ccccc2)=C([O-])c2ccccc21`?
tim23-1 inh: inactive; NLRP3 yeast inh: inactive; tim10-1 inh: inactive; TIM10 inh: inactive; SKKanGAS inh: inactive; PfHsp90 yeast 2: inactive

How did CCc1ccc(C(=O)NNc2cc(Cl)cc(Cl)c2)cc1 do in these assays?
tim23-1 inh: inactive; NLRP3 yeast inh: inactive; tim10-1 inh: inactive; TIM10 inh: inactive; SKKanGAS inh: inactive; PfHsp90 yeast 2: inactive

How did CCOC(=O)C(Sc1cc(-c2ccccc2)nc2ncnn12)C(C)=O (centres undefined) do in these assays?
tim23-1 inh: inactive; NLRP3 yeast inh: inactive; tim10-1 inh: 41; TIM10 inh: inactive; SKKanGAS inh: inactive; PfHsp90 yeast 2: inactive; tim10-1 conf: 30

Results for Fc1cccc(NC(=S)NC2CCCCCCC2)c1 ?
tim23-1 inh: inactive; NLRP3 yeast inh: inactive; tim10-1 inh: 50; TIM10 inh: inactive; PfHsp90 yeast 2: inactive; tim10-1 conf: inactive

Bioassay records from PubChem BioAssay.
